Only some compounds are listed: those with a hit (about 5% of all), similar ones and a draw of the others.
CHT inh: inhibitors of human choline transporter CHT. 0.86% of 310,000 active. B-score at 10 µM. CHT-expressing cells, membrane potential dye, choline response; active compounds read low;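 active means B-score over 3 SD under the library average, and starting fluorescence ratio not unusually high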;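 further: choline stimulus applied at its EC90 after an EC20 pre-addition; B-score computed on integrated fluorescence ratio after choline addition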
ALR H2O2 inh: inhibitors of human ALR sulfhydryl oxidase, primary screen, biochemical, H2O2 detection, HRP-luminol luminescence, single point. inhibition, % (concentration not given with the values). 3.8% of 290,000 active. purified ALR, DTT oxidation. FAD-linked sulfhydryl oxidase ALR (Homo sapiens), P55789;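 active means mean replicate inhibition above about 79%, with every replicate also reaching it, limit read from the data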
PREPL inhibitor: PREPL enzyme inhibitors, primary screen, biochemical, fluorescence polarization | recombinant PREPL, fluorescence polarization activity-based probe | inhibition, % at 5.96 µM | 0.68% of 320,000 active;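 further: 0% = enzyme with DMSO and 100% = wells lacking enzyme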
Target sequence (Q4J6C6 whole entry, looked up): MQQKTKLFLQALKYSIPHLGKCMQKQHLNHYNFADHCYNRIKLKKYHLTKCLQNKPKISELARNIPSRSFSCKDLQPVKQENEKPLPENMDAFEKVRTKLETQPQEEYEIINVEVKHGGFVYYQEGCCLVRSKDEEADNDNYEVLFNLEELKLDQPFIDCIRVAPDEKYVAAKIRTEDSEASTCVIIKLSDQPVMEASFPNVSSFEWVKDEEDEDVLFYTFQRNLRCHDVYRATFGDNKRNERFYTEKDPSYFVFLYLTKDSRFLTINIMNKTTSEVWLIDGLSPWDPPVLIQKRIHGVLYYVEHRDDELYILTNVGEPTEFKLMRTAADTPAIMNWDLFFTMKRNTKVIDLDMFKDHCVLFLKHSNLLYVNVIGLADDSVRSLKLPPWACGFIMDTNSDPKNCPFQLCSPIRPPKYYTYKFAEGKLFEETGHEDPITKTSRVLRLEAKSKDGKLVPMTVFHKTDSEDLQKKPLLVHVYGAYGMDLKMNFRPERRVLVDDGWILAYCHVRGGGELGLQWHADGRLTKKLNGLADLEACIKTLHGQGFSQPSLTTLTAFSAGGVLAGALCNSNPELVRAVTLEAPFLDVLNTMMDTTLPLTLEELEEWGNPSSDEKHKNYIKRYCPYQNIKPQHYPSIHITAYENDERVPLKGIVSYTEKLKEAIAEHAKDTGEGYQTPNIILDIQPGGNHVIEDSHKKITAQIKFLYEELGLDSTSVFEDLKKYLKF
AI-2 QS mod: Vibrio harveyi AI-2 quorum sensing modulators, primary screen, JMH597 strain, luminescence/OD600 ratio | activity change, % at 7.5 µM | Vibrio harveyi JMH597 AI-2 luminescence/OD600 ratio, 9 h; active compounds read low; strain lacks LuxN and CqsS sensors; 0 = neutral-control median | AID 2094, 2009 | 0.4% of 300,000 active; in the data active means activity change below about -75%, passing the limit was not always enough;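 further: luminescence divided by OD600 gain over 9 h not by final OD600 alone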
CHT PAM: CHT positive allosteric modulators, primary screen, cell-based, membrane potential dye, choline EC20; CHT-expressing cells; active compounds read high; LV-AA mutant CHT in HEK293 cells; High affinity choline transporter 1 (Homo sapiens), Q9GZV3; 0.49% of 310,000 active; B-score at 10 µM;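 active means initial fluorescence not abnormally high and integrated response B-score, plate-corrected, over 3 SD above library mean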
PREPL inh cf: human PREPL enzyme inhibitors, confirmation, biochemical, fluorescence polarization | recombinant PREPL, fluorescence polarization activity probe | AID 2803, 2010 | 67% of 2,000 active | shares compounds with PREPL inhibitor | inhibition, % at 5.96 µM;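 further: 0% = protein with DMSO and 100% = wells lacking protein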
Numbers without * were called inactive. Unless noted, no stated cut-off is given here; in the data, active means inhibition above about 43%; inactive means the rest.

What do the screens show for `Nc1nn(-c2ccccc2)c(N)c1N=Nc1ccccc1`?
CHT inh: inactive; ALR H2O2 inh: 20; PREPL inhibitor: 51*; AI-2 QS mod: -57; CHT PAM: inactive; PREPL inh cf: 55*

How did O=C(N/N=C/c1ccc(C(=O)O)cc1)C(=O)N1CCCCCC1 do in these assays?
CHT inh: inactive; ALR H2O2 inh: 0; PREPL inhibitor: 2; AI-2 QS mod: 34; CHT PAM: inactive

How did CC12CCC(=O)N1C(C(=O)N1CCN(c3ccc([N+](=O)[O-])cc3)CC1)CS2 (stereo unspecified) do in these assays?
ALR H2O2 inh: 9; PREPL inhibitor: 47*; PREPL inh cf: 31

Results for Cc1c(CCOC(=O)C23CC4CC(CC(C)(C4)C2)C3)sc[n+]1CC(=O)c1ccccc1 ?
CHT inh: inactive; ALR H2O2 inh: 13; PREPL inhibitor: 48*; AI-2 QS mod: 31; CHT PAM: inactive; PREPL inh cf: 44*

How did CC1=C(C(=O)N2CCc3ccccc32)C2(CCC(C)CC2)OC1=O (stereo unspecified) do in these assays?
CHT inh: inactive; ALR H2O2 inh: -3; PREPL inhibitor: 10; AI-2 QS mod: 14; CHT PAM: inactive

How did c1ccc(CCNc2nc(-c3ccccn3)cs2)cc1 do in these assays?
CHT inh: inactive; PREPL inhibitor: 38; AI-2 QS mod: 18; CHT PAM: inactive

What do the screens show for `Cc1ccc(C2CC(c3cccc(Cl)c3)n3nc(N)nc3N2)cc1` (stereo unspecified)?
CHT inh: inactive; ALR H2O2 inh: 0; PREPL inhibitor: 51*; AI-2 QS mod: 8; CHT PAM: inactive; PREPL inh cf: 51*

Results for COc1cc(O)c(C(CCN2CCCC2)c2cc(OC)c(OC)c(OC)c2)c(OC)c1 (stereo unspecified) ?
CHT inh: inactive; PREPL inhibitor: 45*; AI-2 QS mod: 11; CHT PAM: inactive; PREPL inh cf: 47*

How did COc1ccc(S(=O)(=O)N2CCCCCC2)cc1C(=O)OCC(=O)NC1CCS(=O)(=O)C1 (stereo unspecified) do in these assays?
ALR H2O2 inh: -2; PREPL inhibitor: 4

How did Nc1ccccc1N=Nc1ccccc1N do in these assays?
CHT inh: inactive; ALR H2O2 inh: 87*; PREPL inhibitor: 50*; AI-2 QS mod: 10; CHT PAM: inactive; PREPL inh cf: 43*

How did CCCC(=O)NC(c1ccc(C(C)C)cc1)c1ccc2cccnc2c1O (stereo unspecified) do in these assays?
CHT inh: inactive; ALR H2O2 inh: -19; PREPL inhibitor: 3; AI-2 QS mod: 17; CHT PAM: inactive

How did Cc1ccc2nc(Cl)c(CN(Cc3cccs3)C(=O)C3CC3)cc2c1 do in these assays?
CHT inh: inactive; ALR H2O2 inh: -7; PREPL inhibitor: -12; AI-2 QS mod: 10; CHT PAM: inactive
